HSP90 inh: HSP90 inhibitors, primary screen, cell lysate, luminescence; Heat shock protein HSP 90 (rabbit reticulocyte lysate; luciferase refolding); inhibition, % at 5.6 µM; 290,000 tested, 0.91% active; Rabbit reticulocyte lysate, luciferase refolding luminescence, 3 h; AID 1789, 2009;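 active means inhibition above the screen-wide mean plus 3 SD, computed separately per campaign, cut at about 16% in these data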;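 further: inhibitors lower the luminescence because luciferase stays unfolded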
HSF-1 act: HSF-1 activators, primary screen, NIH3T3-HGL cells, MG132 stress, luminescence, single point; NIH3T3-HGL HSF-1 luciferase reporter, 8 h; 100% = twice DMSO control signal; activation, % at 9 µM; 300,000 tested, 1.7% active; AID 504408, 2011;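 active means mean replicate activation of at least 50% with a set share of replicates each reaching 50%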
dFosB act: activators of delta FosB homodimer, primary screen, biochemical, fluorescence polarization, TAMRA-CDK5 oligo, single point | Protein FosB (Mus musculus), P13346 | purified delta FosB; percent of positive-control signal above neutral wells | activation, % at 25 µM | 340,000 tested, 0.99% active | AID 493131, 2011;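 active means mean activation above about 17%, with every replicate also reaching it, limit read from the data, passing the limit was not always enough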
Target sequence (P13346 whole entry, looked up): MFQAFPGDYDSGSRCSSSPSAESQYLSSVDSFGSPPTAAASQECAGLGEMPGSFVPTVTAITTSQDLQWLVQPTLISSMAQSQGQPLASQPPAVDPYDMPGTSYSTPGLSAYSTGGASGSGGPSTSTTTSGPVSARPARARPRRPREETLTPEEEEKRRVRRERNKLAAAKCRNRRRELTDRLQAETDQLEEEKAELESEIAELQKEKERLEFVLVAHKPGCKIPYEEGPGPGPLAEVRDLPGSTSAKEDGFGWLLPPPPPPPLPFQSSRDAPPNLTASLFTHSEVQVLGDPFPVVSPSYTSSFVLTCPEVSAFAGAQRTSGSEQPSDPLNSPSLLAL
Platelet DG rel: inhibitors of platelet dense granule secretion, primary screen, cell-based, MLPCN, human platelets | 300,000 tested, 0.22% active | AID 1663, 2009 | inhibition, %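 (compounds screened at 7.5 µM in platelet-rich plasma)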 | human platelet-rich plasma, SFLLRN dense granule ATP release, luminescence;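 active means mean replicate score, as percent of positive control, at or above 50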
MPTP inh: mitochondrial permeability transition pore inhibitors, primary screen, biochemical, isolated mouse mitochondria, absorbance. Ca2+ swelling absorbance, 30 min. inhibition, % at 10 µM. 360,000 tested, 1.4% active;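 active means inhibition of 50% or more, scaled per plate between neutral and stimulator controls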
HSF1 inh: HSF1 inhibitors in luciferase reporter cells, primary screen, cell-based, NIH3T3, luminescence; NIH3T3-HGL HSE-luciferase, MG132-induced, luminescence 8 h; active compounds read low; activity change, negative = inhibition, % at 7.5 µM (by protocol); 300,000 tested, 0.77% active; AID 2098, 2009;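 active means more than half of replicate wells show activity change below -50%, luminescence cut by over half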;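 further: luciferase reports HSF-1 transcriptional activity via heat shock element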
Rh123 counter: fluorescence retest of MPTP screen hits in isolated mitochondria, single concentration. shares compounds with MPTP inh. membrane potential, Rhodamine 123 fluorescence. inhibition, % at 10 µM. 5,000 tested, 78% active. AID 624504, 2012; in the data active means inhibition above about 22%
MPTP abs DR: mitochondrial permeability transition pore inhibitors, dose response, biochemical, absorbance, uHTS hits; shares compounds with MPTP inh; isolated mitochondria swelling; IC50, µM; 780 tested, 58% active; in the data active means IC50 below about 20 µM
MPTP counter DR: fluorescent counter-screen in isolated mitochondria, dose response, counter-screen for MPTP inhibitor project, biochemical, fluorescence, uHTS hits | shares compounds with MPTP inh | isolated mitochondria counterscreen, fluorescence read-out | IC50, µM | 780 tested, 49% active | AID 651564, 2012; in the data active means IC50 below about 80 µM
Each line names hits and unclear results; the compound was inactive in the other large screens (follow-up assays come after a bar, where shown). Compounds with a hit are over-represented: about 4.9% of the library has one in this group of screens.

COc1ccccc1N1CCN(c2ccc3c(c2)S(=O)(=O)c2cccc(C(=O)NCC4CC4)c2C3=O)CC1	none (no result: HSP90 inh, HSF-1 act, dFosB act, Platelet DG rel, HSF1 inh)
NS(=O)(=O)c1ccc(N2C(=O)CCCC2=O)cc1	none (no result: HSP90 inh, HSF-1 act, dFosB act, Platelet DG rel, HSF1 inh)
Cc1ccc(-c2nc3ncccc3o2)cc1NC(=O)C(C)C	none
CN(C)CC/C=C1\c2ccccc2Sc2ccc(Cl)cc21	MPTP inh 97 | Rh123 counter inactive
O=C(O)c1cc(NC(=O)c2ccc([N+](=O)[O-])cc2)cc(NC(=O)c2ccc([N+](=O)[O-])cc2)c1	none
Cc1ccc(C(C)C)cc1NC(=O)Nc1ccc([N+](=O)[O-])cc1	MPTP inh 83.7 | Rh123 counter 78.6
CC(C1CC1)N(Cc1ccccc1)C(=S)Nc1cccc(C(F)(F)F)c1 (stereo unspecified)	MPTP inh 65.4 | Rh123 counter 84.6
Cc1c(Cl)c([N+](=O)[O-])nn1CCCC(=O)Nc1cc(Oc2ccccc2)cc([N+](=O)[O-])c1	MPTP inh 85 | Rh123 counter 83
CC(C)(C)OC(=O)NCCc1onc(-c2ccc([N+](=O)[O-])cc2)c1C(=O)O	none (no result: HSP90 inh, HSF-1 act, dFosB act, Platelet DG rel, HSF1 inh)
Cc1ccc(S(=O)(=O)N(CC(=O)NCc2cccnc2)c2ccc(F)cc2)cc1	none
COc1cc(C(=O)Oc2cccc(/C=N/NC(=O)c3cc(C)[nH]n3)c2)cc(OC)c1OC	none
O=C(Nc1ccc(N2CCOCC2)cc1)c1ccc(COc2ccccc2)cc1	none
Cc1ccc(C2(c3ccc(C)cc3)CC2C(=O)Nc2ccc([N+](=O)[O-])cc2O)cc1 (stereo unspecified)	MPTP inh 82.3 | Rh123 counter 46.8
O=C(CSc1ccc(F)cc1)N1CCN(S(=O)(=O)c2ccccc2)CC1	none
CCOC(=O)CNc1nnc(SCC(=O)OCC)[nH]c1=O	MPTP inh 58 | Rh123 counter inactive | MPTP abs DR inactive | MPTP counter DR inactive
CCCCc1c(-c2ccccc2OC)ncn1Cc1ccc(-c2ccccc2)cc1	MPTP inh 77.5 (no result: HSP90 inh, HSF-1 act, dFosB act, Platelet DG rel, HSF1 inh) | Rh123 counter 116.3
Cc1ccc(Cn2c(=N)c(C(=O)NC3CCCCC3)cc3c(=O)n4ccccc4nc32)cc1	none
CCCc1ccc2oc(C(=O)N3CCC(C(N)=O)(N4CCCCC4)CC3)c(C)c2c1	none
Oc1ccccc1Nc1ccccn1	none
CCc1ccccc1NC(=O)c1ccc(CN2CCC(Cc3ccccc3)CC2)cc1	MPTP inh 57 | Rh123 counter inactive
FC(F)Sc1ccc(NC(=S)NC2CCCCC2)cc1	MPTP inh 101.2 | Rh123 counter 79.0
Cc1ccc(C(C2=C(O)CC(C)(C)CC2=O)C2C(=O)CC(C)(C)CC2=O)s1 (stereo unspecified)	none
CCCCc1ccc(NC(=S)NCc2ccc(OC)cc2)cc1	HSF-1 act 51, MPTP inh 57 | Rh123 counter 75
CC1CCc2c(sc(NC(=S)NC(=O)c3ccccc3)c2C#N)C1 (stereo unspecified)	HSF-1 act 59, MPTP inh 66 | Rh123 counter 70
COc1cccc(NC(=S)N(CCN(C)C)C(C)c2cccnc2)c1 (stereo unspecified)	none
Cc1ccc(S(=O)(=O)N2Cc3ccccc3CC2C(=O)NC(C)(C)C)cc1 (stereo unspecified)	none (no result: Platelet DG rel)
COc1ccc(-n2cc(CNC3CCN(C)CC3)c(-c3cccc(F)c3)n2)cc1	MPTP inh 93 | Rh123 counter inactive | MPTP abs DR 7 | MPTP counter DR inactive
C=CCc1cccc(/C=N/NC(=O)C(C)Nc2cccc(C)c2)c1O (stereo unspecified)	MPTP inh 73 | Rh123 counter 61
COc1ccc(NC(=O)c2sc(=O)n(Cc3ccc4ccccc4c3)c2C)cc1OC	none (no result: HSP90 inh, HSF-1 act, dFosB act, Platelet DG rel, HSF1 inh)
CC(=O)c1ccc(OCc2cc(C(=O)N(C)Cc3cc(C)no3)no2)cc1	none
O=c1c(Br)c(N2CCCCC2)cnn1-c1ccccc1	none
O=C1CC(NS(=O)(=O)c2cccnc2)CN1c1ccc(Cl)cc1 (stereo unspecified)	none (no result: HSP90 inh)
CC(C)CC(=O)NC(NC(=S)Nc1sc2c(c1C#N)CCCC2)C(Cl)(Cl)Cl (stereo unspecified)	MPTP inh 90 | Rh123 counter 97
Cc1ccc(SCCC(=O)N/N=C/c2ccccc2O)cc1	MPTP inh 52 | Rh123 counter 45
Cc1onc(-c2ccccc2)c1C(=O)NNC(=S)NC(=O)c1ccc(Br)cc1	MPTP inh 68 | Rh123 counter 29
N#C/C(=C\c1ccc(O)cc1)c1nc2ccccc2o1	MPTP inh 87 | Rh123 counter 90
O=S(=O)(c1ccc(NC(=S)N/N=C/c2ccc(O)c(O)c2)cc1)N1CCOCC1	none
Cc1ccc(OCc2cc(C(=O)NCC(C)(C)N3CCOCC3)no2)cc1C	none
CCc1cc(=S)n2c([nH]c3ccccc32)c1C#N	MPTP inh 101 | Rh123 counter 68
O=C(NC(Nc1nc2ccc([N+](=O)[O-])cc2s1)(C(F)(F)F)C(F)(F)F)c1ccccc1Cl	MPTP inh 92 | Rh123 counter 92
Cc1onc(-c2ccccc2)c1C(=O)NNC(=S)NC(=O)c1ccc(Cl)cc1Cl	MPTP inh 104 | Rh123 counter 33
COc1ccccc1N(C(=O)c1snc(C(N)=O)c1N)C(C(=O)NCc1ccccc1)c1ccc(O)cc1 (stereo unspecified)	none
O=C(NNC(=O)c1ccncc1)Nc1ccc(Br)cc1	MPTP inh 87.3 (no result: HSP90 inh, HSF-1 act, Platelet DG rel, HSF1 inh) | Rh123 counter 101.7
COC(=O)Cn1nc(-c2ccc(C)cc2)c2ccccc2c1=O	none
C=CCn1cccc(/C=C/C(=O)c2ccc(C(C)(C)C)cc2)c1=S	MPTP inh 77 | Rh123 counter inactive

High-throughput results as filed in PubChem BioAssay.
